Source: PubChem
TWEAK Fn14 block: inhibitors of TWEAK-Fn14 signaling, primary screen, luciferase reporter cells, uHTS; TWEAK-stimulated Fn14 reporter cells, luciferase luminescence, 8 h; inhibition, % at 10 µM; 360,000 compounds, 2% hits; AID 1159606, 2016; in the data active means inhibition above about 50%
TROY signal inh: inhibitors of TROY-driven NF-kB signaling, primary screen, Q293 LMP1-TROYcd cells, NF-kB luciferase, uHTS | Q293 LMP1-TROYcd NF-kB luciferase reporter, 4 h | inhibition, % at 10 µM | 360,000 compounds, 0.98% hits;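 active means compounds whose plate-normalised and pattern-corrected inhibition of the luciferase reporter signal at the single screening dose is 50% or more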
CF NFkB inh: inhibitors of PAF-induced NF-kB signaling, primary screen, cell-based, GFP fluorescence, uHTS; 360,000 compounds, 0.86% hits; KKLEB NF-kB-GFP reporter, GFP fluorescence overnight; inhibition, % at 5 µM;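 active means at least 50% inhibition at 5 µM, scaled per plate between neutral and stimulator controls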;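 further: PAF is a Pseudomonas aeruginosa culture filtrate used as stimulus; plate controls were PAF-stimulated DMSO wells for no effect and unstimulated DMSO wells for full effect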
HIF-2a inh: HIF-2a reporter inhibitors, primary screen, luminescence, 786-0 RCC cells; 360,000 compounds, 0.72% hits; 786-0 RCC cells HIF-2a reporter, luciferase luminescence, overnight; AID 624352, 2012; inhibition, % at 18.8 µM;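 active means inhibition of the luminescence signal of 40% or more relative to plate controls, in a single-dose primary screen at 18.75 µM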
Peg3 prom inh: Peg3 promoter-driven luciferase inhibitors, primary screen, cell-based, HeLa, luciferase luminescence | AID 588405, 2011 | inhibition, % at 20 µM | HeLa PEG-Prom luciferase reporter, overnight | 360,000 compounds, 1.7% hits;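 active means inhibition of at least 50% at 20 µM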
KKLEB cytotox: cytotoxicity in KKLEB CF airway cells, primary screen, cytotoxicity control for CF NF-kB inhibitor project, cell-based, uHTS, fluorescence assay plates | 360,000 compounds, 0.36% hits | activity change (cytotoxicity), % at 5 µM | KKLEB CF airway cells viability, ATPlite luminescence, overnight; hits give low values; cells stimulated with P. aeruginosa culture filtrate;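 active means corrected activity change at or below -50% at 5 µM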
Numbers without * were called inactive; . = no result shown. A selection: hits, their analogues and other compounds. The true share with any hit is near 3.9%.

SMILES | TWEAK Fn14 block | TROY signal inh | CF NFkB inh | HIF-2a inh | Peg3 prom inh | KKLEB cytotox
Cc1ccc(-c2ccc(SCC(=O)N3CCN(c4ccccc4)CC3)nn2)cc1 | 32 | -23 | -10 | -104 | -58 | 9
Cn1c(SCC(=O)N/N=C/c2ccc([N+](=O)[O-])s2)nnc1-c1ccccc1 | 58* | -9 | -3 | 16 | 64* | -14
COc1cc(SC)ccc1C(=O)Nc1nccs1 | 63* | 31 | -9 | -84 | -117 | -22
CCCN(CCC)Cc1c(C(=O)N/N=C/C(C)=C\c2ccco2)nnn1-c1nonc1N | 0 | 10 | 34 | 15 | 38 | -26
CN(CCc1ccccc1)C(=O)c1ccc(NC(=O)Cc2ccc(NC(=O)C3CCCN(C(=O)C4CCCC4)C3)cc2)cc1 (configuration not stated) | 4 | 29 | 1 | -2 | -10 | 5
CN1CCN(c2ccc(-c3cc(NC=O)c4ncc(-c5ccc(F)cc5)n4c3)cc2)CC1 | 14 | 46 | 4 | -87 | 7 | 5
c1ccc2c(c1)oc1c(Nc3ccc(CN4CCOCC4)cc3)ncnc12 | 75* | 52* | -26 | -177 | 79* | -13
Cn1c(=O)c2c(nc(-c3ccccc3)n2C)n(Cc2ccccc2)c1=O | -19 | 0 | 10 | 10 | 3 | -6
COc1ccc(S(=O)(=O)Nc2cc(C(C)C)c(O)cc2C)cc1 | -2 | -2 | 4 | 4 | 4 | 1
c1cc(SC2CCCCC2)cc(-c2nc3cnccn3c2NC2CCCCC2)c1 | 20 | -2 | 73* | 37 | 95* | -55*
O=C(Cc1ccccc1)NNC(=S)NC(=O)c1cccnc1 | 5 | -17 | 4 | 11 | 14 | 8
Cc1ccc2nc(-c3ccc(SCC(=O)O)nc3)[nH]c2c1 | 28 | 7 | 1 | -18 | 23 | 6
COc1ccccc1NS(=O)(=O)c1cccc(NC(=O)Nc2ccc(Cl)cc2)c1 | 84* | 59* | 36 | -24 | 30 | -19
O=C(Nc1ccc(N2CCCC2)c(S(=O)(=O)Nc2cccc(C(F)(F)F)c2)c1)c1cccs1 | 46 | -11 | 13 | 8 | 31 | 0
CCOc1ccc(NC(=O)c2cnsn2)cc1 | 57* | 35 | -12 | -28 | -29 | 3
O=C(Nc1nc2c(s1)CCc1ccccc1-2)c1ccco1 | 20 | -36 | -42 | -286 | -210 | 8
Cc1cc(N2CCCCC2)n2ncc(-c3ccc(Cl)cc3)c2n1 | 74* | 70* | 13 | -170 | -316 | -18
COc1ccc(/C=C2/CCC(CN3CCOCC3)C2=O)cc1 (configuration not stated) | 66* | -18 | 66* | 87* | 101* | -55*
Cc1cc(=O)[nH]c(Sc2c(-c3ccccc3)c3ccccc3[nH]c2=O)n1 | -7 | -14 | 8 | 18 | 6 | 4
Cc1cc(-c2nnc(SCC(=O)Nc3nc(-c4ccc(Cl)cc4)cs3)o2)no1 | 83* | 8 | 2 | 2 | -6 | 7
O=C1C(Cl)=C(N2CCN(c3ccccc3[N+](=O)[O-])CC2)C(=O)c2ccccc21 | 39 | 41 | 30 | 23 | 101* | -11
O=C(Nc1cccc(O)c1)C(Cc1ccccc1)N1C(=O)c2cccc3cccc(c23)C1=O (configuration not stated) | -25 | 10 | 24 | 23 | 66* | -22
N#Cc1c(-c2ccccc2)nc(-c2ccccc2)nc1N1CCOCC1 | 79* | . | 13 | 7 | -10 | -7
CC(=O)NCc1ccc(C(=O)CCl)cc1 | 3 | 1 | 2 | 15 | 53* | 14
Cc1cccc(CNc2ncnc3ccc(-c4cccnc4)cc23)c1 | 17 | 16 | 26 | 32 | 19 | -27
